Screens as filed in PubChem.
Hits are enriched below; roughly 2.7% of the tested compounds scored in any of these assays.
Nrf2 inh: blocks Nrf2 signaling. A549 ARE-Fluc reporter, luciferase luminescence, 18-24 h. Potency, µM (highest dose often 46 µM), without a hit: top-dose activity change, negative = inhibition, actives largely listed as inhibitors. 2.1% of 360,000 active. AID 504444; note: potency is the fitted concentration of half-maximal effect; % is set by controls: 0 for no effect and ±100 for the full control effect; nearly all actives have a fitted effect of over 60% in size
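Concentration-response testing used A549 ARE_Fluc cells at 5000 cells/well. Following an 18-24 h compound incubation, viability was read by fluorescence (Ex 405/Em 525) and luciferase output by luminescence.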
LDHA block: inhibitors of human lactate dehydrogenase A. P00338. purified LDHA, NADH/diaphorase-resazurin fluorescence; active compounds read low. activity change, % (values are at about 110 or 230 µM). 0.15% of 480,000 active. AID 1347041; in the data active = activity change below about -30%; inconclusive = mostly about -25% to -30%;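 note: plate controls were DMSO wells for no effect and wells without enzyme for full effect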
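Remaining NADH was detected by diaphorase (0.133 mg/mL) converting 37 µM resazurin to fluorescent resorufin, read at 0 and 20 minutes. The preceding 5-minute room-temperature reaction used 2 nM LDHA, 0.2 mM sodium pyruvate and 0.06 mM NADH at pH 7.4.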
A549 tox: counter-screen for Nrf2 inhibitors: cytotoxicity in A549 cells; A549 ARE-Fluc cells, CellTiter-Fluor viability, 18-24 h; Potency, µM (highest dose often 46 µM), for the others: top-dose activity change, negative = cytotoxicity, usual class: inhibitors; 0.16% of 390,000 active; AID 504648; note: potency is the fitted concentration of half-maximal effect; % is set by controls: 0 for no effect and ±100 for the full control effect
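Cytotoxicity counterscreen: CellTiter-Fluor fluorescence was measured in A549 ARE_Fluc cells after 18-24 h of compound exposure in a concentration series. The subsequent BugLite luminescent read reports ARE-luciferase activity.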
mIDH1 inhibitor: human IDH1 R132H inhibition; IDH1-R132H enzyme, NADPH consumption, diaphorase/resazurin fluorescence; AID 602179; 0.093% of 390,000 active; Potency, µM (highest dose often 76.6 µM), for the others: top-dose activity change, negative = inhibition, usual class: inhibitors; O75874; note: potency is the fitted concentration of half-maximal effect; % is set by controls: 0 for no effect and ±100 for the full control effect; nearly all actives have a fitted effect of over 65% in size
Target sequence (O75874 whole entry R132H, stated change not applied): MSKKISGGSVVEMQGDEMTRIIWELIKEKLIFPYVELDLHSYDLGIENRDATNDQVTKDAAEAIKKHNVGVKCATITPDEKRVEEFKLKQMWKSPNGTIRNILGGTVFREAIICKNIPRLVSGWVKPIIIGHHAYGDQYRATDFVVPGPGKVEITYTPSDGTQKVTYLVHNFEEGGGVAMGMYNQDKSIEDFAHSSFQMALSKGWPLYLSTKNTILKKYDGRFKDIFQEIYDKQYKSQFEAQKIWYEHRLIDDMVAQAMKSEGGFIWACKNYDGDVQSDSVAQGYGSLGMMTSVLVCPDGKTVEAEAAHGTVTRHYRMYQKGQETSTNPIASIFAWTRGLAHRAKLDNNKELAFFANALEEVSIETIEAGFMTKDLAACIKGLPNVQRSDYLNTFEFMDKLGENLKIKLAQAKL
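IDH1-R132H (0.5 ug/mL) preincubated 30 min with compound, then NADPH (0.016 mM) and alpha-KG (2 mM) added; 80 min at RT, pH 7.5. Remaining NADPH coupled via diaphorase/resazurin to fluorescence (540/590 nm); concentration-response curves normalized to no-enzyme control.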
Nrf2 activator: Nrf2 pathway activation; AREc32 ARE-luciferase reporter (MCF7-derived line), luminescence, 24 h; Potency, µM (doses to about 46.1 µM), for the others: at the highest dose activation, usual class: activators; 0.31% of 410,000 active; note: potency is the fitted concentration of half-maximal effect; % of control where 0% means no effect; nearly all actives have a fitted effect of over 65% in size
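AREc32 cells carrying an ARE-driven firefly luciferase, 1000 cells/well in OPTI-MEM with 5% FBS, dosed after overnight attachment and incubated 24 hr at 37 deg C. Steady-Glo luminescence read after 30 min at RT.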
12-LOX inh: inhibitors of human 12S-lipoxygenase ALOX12. purified 12hLO, xylenol orange hydroperoxide absorbance. AID 1671190. Potency, µM (top dose mostly 108 µM), without a hit: at the top dose activity change, negative = inhibition, actives largely listed as inhibitors. P18054. 1.1% of 580,000 active; note: potency is the fitted concentration of half-maximal effect; % is set by controls: 0 for no effect and ±100 for the full control effect
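Purified human 12hLO at 150 nM in 25 mM Hepes, 0.01% Triton X-100, pH 7.0, preincubated 15 min at room temperature with compound. Reaction started with 40 uM arachidonic acid, 30 min at room temperature. Hydroperoxide measured by Fe-xylenol orange, 573/405 nm absorbance ratio.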
Active calls of the source: *; ? = inconclusive; . = no result given; [ ] = another dose, or the depositor's remark. Unless noted, calls come from the whole dose curve; as a rule, active = well fitted curve in the direction sought with a large enough effect; inconclusive = small, poorly fitted or top-dose-only effect, or another doubt; inactive = no such curve, though single readings can be large; an effect the other way counts as inactive or inconclusive.

SMILES	Nrf2 inh	LDHA block	A549 tox	mIDH1 inhibitor	Nrf2 activator	12-LOX inh
CCCCc1c(C)c2ccc3oc(/C(=N/O)c4ccc(C)cc4)c(C)c3c2oc1=O	.	7.5	.	.	.	1.6%
COC(=O)c1c(C)sc(-c2c(-c3ccc(F)cc3)[nH]c3[nH]c(=O)[nH]c(=O)c23)c1O	7.8%	-4.3	5.8%	.	-0.9%	44.7µM*
N#Cc1ccc2nc([C@H]3CCN(Cc4ccccn4)C3)[nH]c2c1	.	.	.	.	.	41.5%[176 µM]
N#Cc1c(NC(=O)c2ccc([N+](=O)[O-])o2)sc2c1CCC2	6.8%	0.1	?	17.6%	?	-18.0%
COc1ccc(-c2noc(CSc3nnc(Cc4ccccc4)n3-c3cccc(C)c3)n2)cc1	23.1µM*	-3.6	?	-7.3%	-0.4%	0.0%
COCCN1C(=O)CO[C@H]2CN(S(C)(=O)=O)C[C@H]21	.	.	.	.	.	-0.9%[176 µM]
COc1ccc(/C=N/NC(=S)NCCc2ccccc2)cc1	-28.9%	-2.9	6.3%	0.4%	8.7%	?
CSc1cccc(NC(=S)NN/C(=N/S(=O)(=O)c2ccccc2)N2CCCC2)c1	.	.	.	.	.	44.7µM*
Cc1cc(C(=O)C(C)Sc2nnnn2Cc2cccs2)c(C)n1Cc1ccco1 (stereo not drawn)	.	3.3	.	.	.	?
CN(C)C(=O)c1ccc(NC(=O)c2cccc(S(=O)(=O)N3CCCCCC3)c2)cc1	?	0.4	-2.2%	-7.8%	-0.2%	180.0%
Cc1nc(N2CCC(NC(=O)c3cccs3)CC2)cc(C(F)(F)F)n1	.	.	.	.	.	23.3%
COc1ccc(C(=O)C[n+]2cc(-c3ccc(OC)cc3)n3c2CCCC3)cc1	8.2µM*	-9.1	-8.8%	-10.2%	2.7%	-4.5%
COc1cccc(/C=C2/C(=O)NN(c3ccc(C)c(C)c3)C2=O)c1	8.4%	-0.3	-1.0%	-2.0%	-0.3%	28.2µM*
O=C(CCCn1c(=O)c2cccn2c2ccc(Br)cc21)N1CCN(c2ccccn2)CC1	.	-1.3	.	.	.	57.3%
CCCCc1c(-c2ccccc2OC)ncn1Cc1ccccc1C	.	.	.	.	.	28.2µM*
Cc1ccc(OCC(=O)Nc2ccc(N3CCN(C(=O)c4ccco4)CC3)cc2)cc1	20.6µM*	-6.5	0.6%	-3.8%	0.0%	-8.4%
Cc1cc(C(=O)Nc2nnc(C(F)(F)F)s2)cs1	5.1%	-5.1	-6.0%	46.0%	8.91µM*	-4.5%
COCCCNC(=S)N1CCCN(c2nc3cc(C)ccc3cc2C#N)CC1	16.4µM*	1.0	-11.7%	-0.6%	3.2%	-8.8%
CSc1ccc(CN2CCCCCC2c2sccc2C)cc1 (stereo not drawn)	.	8.9	.	.	.	?
Cc1ccc2oc(/N=C(\N)NC(=O)C3CC3)nc2c1	?	-0.2	11.0%	-2.0%	0.2%	128.8%
Cc1nc(N=Nc2cc([N+](=O)[O-])ccc2Cl)c(COP(=O)(O)O)c(C=O)c1O	.	.	.	.	.	11.2µM*
Cc1[nH]c(=S)sc1Cc1ccc(Cl)c(Cl)c1	.	.	.	.	.	31.6µM*
O=C(/C=C/c1ccc(-c2cccc(Cl)c2Cl)o1)c1ccccc1	.	12.5	.	.	.	?
CCOc1ccc(NC(=O)Nc2cccn(Cc3ccccc3)c2=O)cc1	9.2µM*	-0.6	?	5.1%	5.0%	0.9%
Cc1ccc2c(=O)c(-c3nc(-c4ccccc4C)no3)cn(CC(=O)NCc3cccs3)c2n1	.	2.2	.	.	.	?
SMILES	Nrf2 inh	LDHA block	A549 tox	mIDH1 inhibitor	Nrf2 activator	12-LOX inh
Cc1cc(C)c2c(=O)cc(CSc3nnc(-c4cccc(F)c4)n3C)[nH]c2c1	.	5.6	.	.	.	-27.3%
COc1cc(/C=C2\SC(=Nc3ccccc3)N(CCc3c[nH]c4ccccc34)C2=O)ccc1OC(C)C(=O)O (stereo not drawn)	2.2%	-15.4	-4.3%	?	3.4%	?
COc1ccc(C2=CC3=C(Br)C(=O)C(C)(OC(=O)c4ccco4)C(=O)C3=CO2)cc1 (stereo not drawn)	8.5%	0.7	-12.6%	-12.4%	15.2%	.
O=C(Nc1ncc2c(n1)-c1ccccc1CC2)c1ccc(F)cc1	-8.3%	-3.9	-4.8%	20.5%	17.5%	-24.8%
CCCSC1=C(C#N)C(c2ccc(OC)cc2)C2=C(CC(C)(C)CC2=O)N1 (stereo not drawn)	23.1µM*	-5.5	-28.6%	0.3%	0.1%	-24.8%
CSC1=NC(C)(C)C=C(/C=C/c2c(Cl)cccc2Cl)N1	-22.6%	7.3	3.7%	-4.2%	?	-3.2%
COc1ccc(CCN(C)C(=O)c2cc(S(=O)(=O)N3CCCCC3)ccc2Cl)cc1OC	16.4µM*	-5.7	-11.1%	2.3%	0.8%	2.3%
Cc1ccc(-c2cc(C(=O)Nc3cccc(S(=O)(=O)N(C)C)c3)c3ccccc3n2)o1	-13.5%	-2.3	0.6%	11.3%	3.4%	6.31µM*
Cc1ccc(S(=O)(=O)Nc2ccc(NC(=O)Nc3cccc(C(F)(F)F)c3)cc2)cc1	18.4µM*	-4.5	?	-7.2%	-2.9%	?
O=C1NN(c2cccc(Br)c2)C(=O)/C1=C\c1ccc(O)cc1	-13.4%	8.2	1.6%	-2.6%	0.2%	15.8µM*
CN(c1ccccc1)S(=O)(=O)c1ccc(NC(=O)c2ccc(-c3ccccc3)cc2)cc1	14.6µM*	1.6	-21.5%	7.3%	-0.3%	12.6%
COc1ccc(NC(=O)CSc2ncnc3ccccc23)c(OC)c1	.	5.5	.	.	.	-22.9%
COC(=O)c1c(C(=O)OC)c(-c2ccc(Cl)c(Cl)c2)n2c1CCC2	18.4µM*	-0.3	-2.9%[1.84 µM]	3.0%	0.5%	1.2%
COCCn1c(SCC(=O)N(C)CCOc2ccc(Cl)cc2)nnc1-c1ccc(Cl)cc1	.	9.0	.	.	.	-29.5%
O=C(NC(=O)c1ccccc1)C1=C(N2CCCC2)COC1=O	8.4%	-13.5	5.0%	5.2%	-3.6%	11.9%
Cc1ccc(C2C3=C(CCCC3=O)Nc3nc(SCCC(C)C)[nH]c(=O)c32)o1 (stereo not drawn)	.	?	.	.	.	7.94µM*
